Reference: PubChem BioAssay (EPA / NIEHS)
The source made the active and inactive calls. How the source made its calls: active means hit-call score of the fitted dose curve at least 0.9, where 1 is the maximum; inactive means score below 0.9.

read-out: Nuclear factor NF-kappa-B p105 subunit (Homo sapiens) (UniProt P19838); assay: LTEA_HepaRG_NFKB1: Life Technologies and Expression Analysis (LTEA) Assay for Nuclear Factor Kappa B Subunit 1 (NFKB1) using HepaRG (AID 2283521); conditions: mRNA level, 48 h; actives raise or lower the signal;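 further: differentiated human HepaRG liver cells in serum-free induction medium; TaqMan qRT-PCR transcript normalised to ACTB GAPDH and POLR2A housekeeping genes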
Summary of the method: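 NFKB1 transcript was measured by TaqMan qRT-PCR on Fluidigm arrays, normalised to three housekeeping genes and fitted in both directions against 0.5% DMSO. HepaRG cells were dosed in duplicate for 48 h in serum-free induction medium, eight half-log steps from 100 uM.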

Sequence of Nuclear factor NF-kappa-B p105 subunit (Homo sapiens) (P19838 whole entry, looked up): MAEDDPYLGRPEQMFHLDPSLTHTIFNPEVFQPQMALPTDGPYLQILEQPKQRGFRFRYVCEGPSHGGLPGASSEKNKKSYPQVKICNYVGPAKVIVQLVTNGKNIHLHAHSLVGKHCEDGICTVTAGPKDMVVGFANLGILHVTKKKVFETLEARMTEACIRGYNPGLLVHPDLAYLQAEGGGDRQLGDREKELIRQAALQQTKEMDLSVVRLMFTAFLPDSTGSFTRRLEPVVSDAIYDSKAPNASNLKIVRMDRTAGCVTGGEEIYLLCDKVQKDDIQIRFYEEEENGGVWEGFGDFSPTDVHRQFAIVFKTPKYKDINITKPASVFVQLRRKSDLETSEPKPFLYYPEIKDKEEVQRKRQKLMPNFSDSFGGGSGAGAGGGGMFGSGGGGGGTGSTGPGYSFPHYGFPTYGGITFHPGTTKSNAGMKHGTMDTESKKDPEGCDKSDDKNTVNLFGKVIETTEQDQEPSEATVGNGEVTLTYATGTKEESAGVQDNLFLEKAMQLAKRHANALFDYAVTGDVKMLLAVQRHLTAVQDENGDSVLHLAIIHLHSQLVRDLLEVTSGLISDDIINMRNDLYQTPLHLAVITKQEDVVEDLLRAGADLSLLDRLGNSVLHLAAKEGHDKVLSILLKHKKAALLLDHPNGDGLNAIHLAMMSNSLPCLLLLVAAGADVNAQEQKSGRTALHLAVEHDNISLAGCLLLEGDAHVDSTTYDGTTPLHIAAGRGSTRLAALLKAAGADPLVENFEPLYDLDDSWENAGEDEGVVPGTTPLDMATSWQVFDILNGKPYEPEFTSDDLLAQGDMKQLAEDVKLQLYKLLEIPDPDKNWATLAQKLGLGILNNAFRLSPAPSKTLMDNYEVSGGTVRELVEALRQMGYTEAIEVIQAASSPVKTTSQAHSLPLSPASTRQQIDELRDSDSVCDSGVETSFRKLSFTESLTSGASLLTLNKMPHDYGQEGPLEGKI

Row | Structure (SMILES) | outcome
1 | CCCCCCCCOC(=O)c1ccccc1C(=O)OCCCCCCCC | inactive
2 | Oc1ccc(C(c2ccc(O)cc2)(C(F)(F)F)C(F)(F)F)cc1 | inactive
3 | O=S(=O)(O)C(F)(F)C(F)(F)C(F)(F)C(F)(F)F | inactive
4 | O=S(=O)(O)C(F)(F)C(F)(F)C(F)(F)C(F)(F)C(F)(F)C(F)(F)F | inactive

read-out: Protein phosphatase 2A (PPP2R4), PTPA (gene 5524); assay: LTEA_HepaRG_PPP2R4: Life Technologies and Expression Analysis (LTEA) Assay for Protein phosphatase 2A (PPP2R4) using HepaRG (AID 2283522); conditions: mRNA level, 48 h; actives raise or lower the signal
Summary of the method: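 Gene-expression endpoint in HepaRG hepatic cells: 48 h treatment across eight half-log concentrations up to 100 uM in 0.5% DMSO. PPP2R4 mRNA by qRT-PCR, normalized to three endogenous control genes.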

Row | Structure (SMILES) | outcome | AC50
5 | c1cc2ccc3cccc4ccc(c1)c2c34 | inactive | –
6 | CCSC(=O)N(CC)C1CCCCC1 | inactive | –
7 | CC(C)(c1ccccc1)c1ccc(O)cc1 | inactive | –
8 | CCOP(=S)(OCC)SCSC(C)(C)C | inactive | –
9 | CCOC(=O)C(O)(c1ccc(Cl)cc1)c1ccc(Cl)cc1 | inactive | –
10 | Nc1ccc(-c2ccc(N)cc2)cc1 | inactive | –
11 | COS(=O)(=O)OC | inactive | –
12 | CCCCCCCCCC[N+](C)(C)CCCCCCCCCC | inactive | –
13 | O=C(O)C(F)(F)C(F)(F)C(F)(F)C(F)(F)C(F)(F)C(F)(F)C(F)(F)C(F)(F)C(F)(F)F | – | 88.9 µM (active)
14 | Cc1cccc(C)c1N | inactive | –
15 | CCCCCCCCCc1ccc(O)cc1 | inactive | –
16 | O=NN(c1ccccc1)c1ccccc1 | inactive | –
17 | CCCCCCCCOC(=O)c1ccccc1C(=O)OCCCCCCCC | inactive | –
18 | Oc1ccc(C(c2ccc(O)cc2)(C(F)(F)F)C(F)(F)F)cc1 | – | 89 µM (active)
19 | O=C(O)C(F)(F)C(F)(F)C(F)(F)C(F)(F)C(F)(F)F | inactive | –
20 | NS(=O)(=O)C(F)(F)C(F)(F)C(F)(F)C(F)(F)C(F)(F)C(F)(F)C(F)(F)C(F)(F)F | – | 24.4 µM (active)

Row | Structure (SMILES) | outcome | AC50
21 | O=S(=O)(O)C(F)(F)C(F)(F)C(F)(F)C(F)(F)F | inactive | –
22 | CC1=C2C[C@H]3[C@@H](CC=C4C[C@@H](O)CC[C@@]43C)[C@@H]2CC[C@]12O[C@@H]1C[C@H](C)CN[C@H]1[C@H]2C | inactive | –
23 | CCC(C)(c1ccc(O)cc1)c1ccc(O)cc1 | inactive | –
24 | CN(C)c1nc(=O)n(C2CCCCC2)c(=O)n1C | inactive | –
25 | Cc1ccccc1O | inactive | –
26 | C=CC(N)=O | inactive | –
27 | Cc1cccc([N+](=O)[O-])c1 | inactive | –
28 | Cc1ccc(O)c(C)c1 | inactive | –
29 | CN(C)CCO | inactive | –
30 | O=C(N[C@H]1CN2CCC1CC2)c1cc2ccoc2cn1 | inactive | –
31 | O=S(=O)(O)C(F)(F)C(F)(F)C(F)(F)C(F)(F)C(F)(F)C(F)(F)F | inactive | –
32 | Cc1cc(-c2ccc(N)c(C)c2)ccc1N | inactive | –
33 | c1ccc(-c2ccccc2)cc1 | inactive | –
34 | C1CC2OC2CC1C1CO1 (stereo unspecified) | inactive | –
35 | Cc1ccccc1CO[C@@H]1C[C@@]2(C(C)C)CC[C@]1(C)O2 | inactive | –
36 | CCC(C)c1cc([N+](=O)[O-])cc([N+](=O)[O-])c1O (stereo unspecified) | – | 1.25 µM (active)
